# Bioassay records as filed in PubChem BioAssay.
# Only a selection was taken, and hits are over-represented in it overall.
# RECQ1 inh-1: blocks DNA unwinding by human RECQ1 | P46063 | RECQ1 DNA unwinding, red fluorescence kinetic read | Potency, µM (top dose mostly 57.3 µM), actives largely listed as inhibitors | actives 0.54% (n = 240,000) | AID 2549; note: nearly all actives have a fitted effect of over 30% in size
#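 RECQ1T1 50 nM; forked duplex (20 bp + 30-nt ss tails) 200 nM, ATP 2 mM final; pH 8.0, 2 mM MgCl2, 2.5 ug/ml poly(dI-dC); 15 min compound preincubation; discontinuous kinetic read over 2 h at RT.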
# APEX1 inh: blocks human APE1 abasic DNA cleavage; P27695; recombinant APE1, TAMRA/BHQ-2 abasic DNA cleavage fluorescence; Potency, µM (titrated, usually from 65.8 µM), actives largely listed as inhibitors; actives 0.35% (n = 350,000); note: nearly all actives have a fitted effect of over 55% in size
# Target sequence (P27695 whole entry, looked up): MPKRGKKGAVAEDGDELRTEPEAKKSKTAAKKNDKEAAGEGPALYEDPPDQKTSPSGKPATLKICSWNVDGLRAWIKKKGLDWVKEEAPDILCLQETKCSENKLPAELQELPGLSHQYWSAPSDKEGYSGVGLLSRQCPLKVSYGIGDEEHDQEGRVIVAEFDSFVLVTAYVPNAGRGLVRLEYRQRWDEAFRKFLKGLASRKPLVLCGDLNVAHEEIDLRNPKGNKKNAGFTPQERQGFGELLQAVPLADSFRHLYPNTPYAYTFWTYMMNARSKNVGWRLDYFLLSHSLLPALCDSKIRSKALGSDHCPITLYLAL
#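 Quantitative HTS: incision of a TAMRA/BHQ-2 double-stranded substrate bearing a tetrahydrofuran abasic site by 0.75 nM APE1 raises fluorescence. Substrate 50 nM final, added after 15 min compound preincubation at room temperature; progress as third-minus-first kinetic read difference.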
# GoLoco inh red: blocks human Gai1 binding to RGS12 GoLoco peptide, red readout. Potency, µM (doses to about 61.6 µM), most hits filed as inhibitors. Gai1:RGS12 GoLoco peptide FP, rhodamine, 10 min. actives 0.44% (n = 230,000). AID 880. P63096; active = well fitted inhibition curve with a large enough effect, not every such curve was filed as active; inactive = no such curve, though single readings can be large or run the other way; note: nearly all actives have a fitted effect of over 30% in size
# L3MBTL1 block: blocks human L3MBTL1 | AlphaScreen L3MBTL1–H3K9me1 peptide binding | Q9Y468 | Potency, µM (highest dose often 57.1 µM), most hits filed as inhibitors | AID 485360 | actives 0.66% (n = 230,000); note: nearly all actives have a fitted effect of over 60% in size
#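 Displacement of a biotinylated histone H3(1-15) peptide monomethylated at Lys9 (75 nM) from L3MBTL1 (50 nM) was measured by AlphaScreen after a 30 min room-temperature compound incubation; cefsulodin titration served as intraplate control.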
# BLM helicase inh: blocks DNA unwinding by human BLM helicase; P54132; recombinant BLM DNA unwinding, fluorescence dequenching; Potency, µM (top dose mostly 56.1 µM), hits mostly inhibitors; actives 0.2% (n = 350,000); AID 2528; note: nearly all actives have a fitted effect of over 35% in size
# JMJD2E inh: inhibitors of human JMJD2E histone demethylase | B2RXH2 | JMJD2E catalytic domain, FDH-coupled NADH fluorescence (FDH is formaldehyde dehydrogenase) | Potency, µM (doses to about 57.1 µM), most hits filed as inhibitors | actives 1.6% (n = 230,000) | AID 2147; active = well fitted inhibition curve with a large enough effect, not every such curve was filed as active; inconclusive = small, poorly fitted or top-dose-only effect, or another doubt; inactive = no such curve, though single readings can be large or run the other way; note: nearly all actives have a fitted effect of over 50% in size
# Target sequence (B2RXH2 1-337 limits assumed): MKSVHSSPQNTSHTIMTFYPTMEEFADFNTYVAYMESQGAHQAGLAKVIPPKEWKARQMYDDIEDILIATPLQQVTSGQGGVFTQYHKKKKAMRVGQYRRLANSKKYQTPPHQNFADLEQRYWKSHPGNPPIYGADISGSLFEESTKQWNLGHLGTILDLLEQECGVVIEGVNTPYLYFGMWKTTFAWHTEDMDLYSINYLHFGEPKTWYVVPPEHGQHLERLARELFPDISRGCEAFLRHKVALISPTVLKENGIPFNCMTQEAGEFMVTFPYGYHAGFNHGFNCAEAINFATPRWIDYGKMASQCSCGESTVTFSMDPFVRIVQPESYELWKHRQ
# RECQ1 inh conf: confirmation of human RECQ1 helicase inhibitors; shares compounds with RECQ1 inh-1; RECQ1 helicase DNA unwinding, fluorescence; Potency, µM (titrated, usually from 229 µM), usual class: inhibitors; actives 28% (n = 610); note: nearly all actives have a fitted effect of over 45% in size
# ADP FP counter: counter-screen for RECQ1 inhibitors: ADP displacement; shares compounds with RECQ1 inh-1; ADP fluorescence polarization displacement counterscreen; Potency, µM (doses to about 228 µM), usual class: inhibitors; actives 27% (n = 530); AID 2711; note: nearly all actives have a fitted effect of over 45% in size
# RECQ1 inh-2: confirmation of human RECQ1 helicase inhibitors; shares compounds with RECQ1 inh-1; actives 15% (n = 1,100); AID 504841; Potency, µM (titrated, usually from 119 µM), usual class: inhibitors; recombinant RECQ1 DNA unwinding, red fluorescence; note: nearly all actives have a fitted effect of over 50% in size
# Numbers stand for hits; n = inactive; u = inconclusive; x = no result shown; [ ] = another dose, or the depositor's remark. Unless noted, calls come from the whole dose curve; as a rule, active = well fitted curve in the direction sought with a large enough effect; inconclusive = small, poorly fitted or top-dose-only effect, or another doubt; inactive = no such curve, though single readings can be large; an effect the other way counts as inactive or inconclusive.
SMILES,RECQ1 inh-1,APEX1 inh,GoLoco inh red,L3MBTL1 block,BLM helicase inh,JMJD2E inh,RECQ1 inh-2,others
CCCCCc1c2c(cc(O)c1C(=O)O)OC(=O)c1c(cc(OC)cc1C(=O)CCCC)O2,u,n,n,n,n,n,u,
O=C(NCc1ccco1)c1ccc(Cn2c(SCc3ccccc3)nc3cccnc32)cc1,x,x,x,x,n,x,x,
CC1=Nc2ccccc2N=C(NC(=O)CSc2nnnn2-c2ccccc2)C1c1ccccc1 (stereo not drawn),n,n,n,x,n,n,x,RECQ1 inh conf=n;ADP FP counter=n
CS(=O)(=O)N1CCC2(CCCN(c3cccc(-c4ccccc4)c3)C2)CC1,28µM,n,n,x,n,x,u,
CCOC(=O)C1(CCc2ccccc2)CCN(C(=O)C2CCCO2)CC1 (stereo not drawn),u,n,n,n,n,n,n,
CC(=O)Nc1ccc(S(=O)(=O)NCCC(=O)OCC(=O)c2cccc(Br)c2)cc1,x,n,x,n,x,x,x,
Cc1nnc(SCC(=O)N2N=C(c3ccc(Cl)cc3)CC2c2ccco2)[nH]c1=O (stereo not drawn),32µM,n,n,x,n,u,n,
CN1CCc2ccccc2[C@@H]1Cc1ccccc1NC(=O)c1sc2ccccc2c1Cl,x,x,n[14.2 µM],x,x,x,x,
O=C(NNc1c2ccccc2nc2ccccc12)c1ccccc1O,u,n,n,n,n,u,x,
Nc1ccc(C#Cc2ccccc2)cc1,n,n,n,n,n,n,x,
CCNc1nc(NCC)nc(N/N=C/c2ccc(N(C)C)cc2)n1,n,n,n,u,n,u,x,
CCC(C)(C)C(=O)O[C@@H]1C[C@H](C)C=C2C=C[C@H](C)[C@@H](CC[C@H]3C[C@@H](O)CC(=O)O3)[C@H]21,n,x,n,x,n,n,x,
NC(=O)c1sc2nc3c(c(-c4ccco4)c2c1N)CCC3,n,n,n,u,n,n,x,
Cc1ccnc2c1ccc1ccccc12,x,n,x,x,n,x,x,
Cn1c(N)c(C(=O)COC(=O)CC(NC(=O)c2ccccc2Cl)c2ccccc2)c(=O)n(C)c1=O (stereo not drawn),n,n,n,n,n,u,x,RECQ1 inh conf=n;ADP FP counter=n
CC(C)(C)C1CCC(C(=O)OCC(=O)c2ccc[nH]2)CC1 (stereo not drawn),u,n,n,n,n,n,n,
COc1cc(C(=O)Nc2nc3ccc(S(=O)(=O)N4CCOCC4)cc3s2)cc(OC)c1OC,u,n,n,n,n,u,32µM,
COc1ccc(NC(=O)c2noc3c2CCC3)cc1,u,20µM,n,x,n,n,u,
CC(C)(C)n1ncc2c(=O)n(Cc3cccc(C(F)(F)F)c3Cl)cnc21,x,n,x,x,x,x,x,
COc1ccc(OCc2nn3c(-c4ccco4)nnc3s2)cc1,n,n,x,n,n,n,x,
c1csc(Cc2nn3c(-c4n[nH]c5c4CCC5)nnc3s2)c1,14µM,n,n,x,n,n,n,ADP FP counter=n
CCOC(=O)c1c(-c2ccc(C)cc2)csc1NC(=O)c1cc(=O)c2ccc(C)cc2o1,x,x,x,x,n,x,x,
COc1ccc2[nH]c3c(c2c1)CCN1C(=O)C(CC(=O)NCc2cccc(C(F)(F)F)c2)C[C@H](C(=O)N(C(C)C)C(C)C)[C@@]31C (stereo partly drawn),x,n,x,n,x,x,x,
O=C(O)c1cc(=O)[nH]c(=O)[nH]1,n,n,n,x,n,x,x,
CCC1=NN2C(=N)/C(=C\c3cccn3-c3ccc(C)c(C)c3)C(=O)N=C2S1,n,n,n,n,n,n,x,
SMILES,RECQ1 inh-1,APEX1 inh,GoLoco inh red,L3MBTL1 block,BLM helicase inh,JMJD2E inh,RECQ1 inh-2,others
O=C1/C(=C\c2ccc(O)c(O)c2)Oc2cc(O)ccc21,20µM,u,x,x,n,x,56µM,
C=C1CCC2C(C)(C)[C@@H](O)CC[C@@]2(C)[C@@H]1COc1ccc2ccc(=O)oc2c1 (stereo partly drawn),x,n,x,x,n,x,x,
CCCCCCCC(=O)OC[C@H](CO)OC(=O)CCCCCCC,n,n,n,x,n,n,x,
Cc1cccc(N2CCN(C(=O)c3ccc4c(c3)N(Cc3cccc(Cl)c3)C(=O)c3ccccc3S4=O)CC2)c1C (stereo not drawn),x,x,x,x,n,x,x,
Cc1ccc(CSc2nnc(-c3ccc(NS(=O)(=O)c4ccccc4)cc3)o2)cc1,u,n,n,n,n,n,n,
c1coc(-c2nnc3sc(Cc4cccs4)nn23)c1,u,25µM,n,x,n,n,u,
Cc1c(Cl)cccc1NS(=O)(=O)c1ccc2c(c1)C1C=CCC1C(c1ccc(C(=O)O)cc1)N2 (stereo not drawn),28µM,n,n,7.9µM,u,n,u,
COC(=O)c1sc2ccccc2c1NC(=O)c1ccc(S(=O)(=O)N2CCCCC2C)cc1 (stereo not drawn),n,n,n,n,n,u,x,RECQ1 inh conf=n;ADP FP counter=n
CN(C)c1ccc(/C=C2/SC(=O)N(CCN=C3NS(=O)(=O)c4ccccc43)C2=O)cc1,n,n,x,n,n,n,x,
Oc1cc2cc(CCN3CCN(c4nsc5ccccc45)CC3)c(Cl)cc2[nH]1,x,x,x,x,n,x,x,
COC(=O)c1cc2oc3ccccc3c2n1Cc1cc(C)ccc1C,x,x,x,x,n,x,x,
CCOC(=O)C1(C)/C(=N/Nc2ccccc2)C(=O)C(=O)N1c1ccccc1 (stereo not drawn),n,n,n,x,n,n,x,
N#CC1=C2SCN(Cc3ccco3)CN2C(=O)CC1c1cccc2ccccc12 (stereo not drawn),u,n,n,n,u,u,n,
CCN1C(=O)C(=O)c2cc(C)ccc21,x,n,x,n,x,x,x,
COc1cc(NC(=O)C2CCN(S(=O)(=O)c3cccc4nonc34)CC2)cc(OC)c1,16µM,n,n,n,n,n,n,
Cc1cc2ccccc2n1CCNC(=O)c1ccc(S(=O)(=O)N2CCCCC2)cc1,28µM,u,n,n,n,n,79µM,
C=CCn1c(=O)/c(=C/c2ccc(C)o2)s/c1=C(/C#N)C(=O)c1ccccc1,32µM,n,n,u,n,n,u,
CC(=O)Oc1ccc(C(=O)Nc2cccc(C(=O)c3cccc(NC(=O)c4ccc(OC(C)=O)cc4)c3)c2)cc1,14µM,n,n,n,n,n,u,
Cc1ccc(S(=O)(=O)/N=C2/C=C(Sc3ncn[nH]3)C(=O)c3ccccc32)cc1,u,n,n,n,16µM,4µM,u,
Cc1cccc(NC(=O)c2ccc3nc(CCc4ccccc4)oc3c2)c1C,x,x,x,x,n,x,x,
CCCc1cc(=O)oc2cc(C)c(CN3CCCC3)c(O)c12,13µM,u,n,8.9µM,25µM,u,u,
